The panel holds about 83,000 compounds, 20% with a hit somewhere; the sample as a whole holds those more often.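 Cells were grown in 96-well plates and exposed to the test compound at a single concentration for 48 hours; results are reported as percent growth, with values below 10 considered active.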 Values without a mark were called inactive. The source made the active and inactive calls.
What was measured:
Experiment in all cases: NCI-60 one-dose screen, 48 h (100 = growth as untreated, 0 = no growth, -100 = all killed)
Settings in all cases: 10 µM unless noted
[1] = test system: EKVX NSCLC
[2] = test system: SN12C renal
[3] = test system: UO-31 renal
[4] = test system: TK-10 renal
[5] = test system: ACHN renal
[6] = test system: CAKI-1 renal
[7] = test system: A498 renal
[8] = test system: CCRF-CEM leukemia
[9] = test system: MOLT-4 leukemia
[10] = test system: SK-MEL-2 melanoma

Row | Compound | growth [1] | growth [2] | growth [3] | growth [4] | growth [5] | growth [6] | growth [7] | growth [8] | growth [9] | growth [10]
1 | CCCCCc1c(C)[nH]c(/C=C2\N=C(c3ccc[nH]3)C=C2CC)c1C | -90.3% (active) | -89.9% (active) | -85.8% (active) | -88.9% (active) | -94.7% (active) | -82.1% (active) | -90.8% (active) | -58.3% (active) | -58.8% (active) | 
2 | OC(c1cc2cc(Cl)ccc2c2cc(C(F)(F)F)ccc12)C1CCCCN1 (stereo not given) | -40.4% (active) | -62.8% (active) | -88.2% (active) | -96.4% (active) | -78.2% (active) | -74.2% (active) | 27.2% | -61.2% (active) | -69.3% (active) | 
3 | Brc1cccc(-n2ncc3c(Nc4ccc(-c5nnc(-c6ccccc6)o5)cc4)ncnc32)c1 | 102% | 97.8% | 75.9% | 120% | 96.7% | 90.4% | 109% | 118% |  | 
4 | FC(F)(F)C1=NNC(c2ccc3ccccc3c2)=NN1 |  | 93.7% | 65.6% | 129% |  | 102% | 90.5% | 92.4% | 107% | 111%
5 | Cc1cccc(C(=O)O)n1 | 93.9% | 102% | 72.3% | 109% | 102% | 69.8% | 116% | 146% |  | 
6 | CCCCCCCCCCCCCC[N+](C)(C)CCCCCCCCCCCCCC |  | 67.6% | 78% |  | 57.1% | 51.6% | 102% |  | 51.2% | 67.6%
7 | CCc1ccc2c(c1)N(CCO)C1=C(C(=O)OC1)C2c1cccc(Cl)c1 (stereo not given) | 43% | 38.7% | 34.9% | 49.9% | 42% | 27.6% | -1.08% (active) | 10.5% | 17.6% | 
8 | COc1ccc2c(c1)N(CCO)C1=C(C(=O)OC1)C2c1cccc(Br)c1 (stereo not given) | 37.4% | 27.3% | 32.3% | 60% | 28.4% | 8.86% (active) | -1.77% (active) | 11.7% | 13.9% | 
9 | O=C(C(Br)C(Br)c1ccccc1)C(Br)C(Br)c1ccccc1 (stereo not given) |  | -30.5% (active) | -96.6% (active) | -87.9% (active) | -96% (active) |  | 84.6% | -43.8% (active) | -43.4% (active) | -28.7% (active)
10 | COc1ccc(-c2nsc3c2NC(=O)CC3c2ccc3c(c2)OCO3)cc1 (stereo not given) |  | 55.8% | 33.6% |  | 50.3% | 26.1% |  | 3.82% (active) | 18.4% | 26.4%
11 | Cc1nn(-c2ccc(Cl)cc2)c(=O)n1CCN1CCOCC1 | 75.5% | 89.6% | 66% | 64.4% | 38.7% | 72.4% | 105% | 63.2% | 90.9% | 
12 | CC(C)[C@H](CN)NC[C@H](C)NS(=O)(=O)c1ccc(C(C)(C)C)cc1 | 90% | 99.8% | 77.1% | 93.8% | 103% | 94.1% | 107% | 91.5% | 92.6% | 
13 | CC(CN1CCN(CCOCCO)CC1)CN1c2ccccc2Sc2ccc(Cl)cc21 (stereo not given) |  | 69.9% | 50.1% |  | 69.4% | 69.4% | 43.9% | 63.2% | 28.5% | 80.7%
14 | CC(=O)c1nn(-c2ccccc2)/c(=N\N=C\c2coc3ccc(F)cc3c2=O)s1 | 81.6% | 97.6% | 69.6% | 163% | 94% | 82.3% | 125% | 97.2% | 100% | 
15 | CS(=O)(=O)Nc1cc(-c2cc3ncc(C#N)c(Nc4ccc(Oc5ccccc5)c(Cl)c4)c3s2)cnc1Cl | 58.1% | 45.7% | 22.6% | 45.4% | 39.2% | 19.4% | -15.2% (active) | 38.3% | 36.9% | 
16 | COc1ccc(C2C3=C(COC3=O)N(CCO)c3cc(OC)c(OC)cc32)cc1 (stereo not given) | 86.2% | 102% | 90.8% | 93.4% | 99.8% | 108% | 103% | 95.8% | 88.2% | 
17 | CCCCN(CCCC)CCC(=O)c1ccc(OC)c2ccccc12 | 92.8% | 94.9% | 57.9% | 97.8% | 92.3% | 52.1% | 107% | 35.7% | 28.6% | 
18 | CC(=O)OC1Oc2cc(C)c(C)cc2-c2oc(=O)c(-c3cc4ccccc4oc3=O)cc21 (stereo not given) | 115% | 114% | 96.2% | 156% | 71.9% |  | 75% | 94% |  | 
19 | Oc1[nH]c2ccc(Cl)cc2c1/C=c1/ccc2c(c1)N=C(c1ccc(F)cc1)N=2 | 40.4% | 74.1% | 61.4% | 111% | 86.6% | 44.5% | 56.1% | 7.83% (active) | 35% | 
20 | CC(=O)[C@@]1(O)[C@H](C)C[C@H]2[C@@H]3C=C(C)C4=Cc5c(cnn5-c5ccccc5)C[C@]4(C)[C@H]3[C@@H](O)C[C@@]21C | 13.2% | 41.3% | -4.99% (active) | 34.5% | 42.3% |  | -16.8% (active) | -28% (active) |  | 
21 | C1=C\CCCCN2CC[C@H]3[C@H](CCCC/C=C\CCCN4C[C@@H](CCCCC/1)C[C@@H]3C4)C2 | 108% | 81.2% | 14.6% | 109% | 23.4% |  | -11.8% (active) | 7.61% (active) |  | 
22 | O=C(Cc1ccc(Nc2ccnc(C(F)(F)F)c2)cc1)N/N=C/c1ccccc1O | 25.7% | 36.1% | 0.112% (active) | 22.7% | 4.09% (active) | 32.3% | 145% |  | 64.4% | 
23 | Cc1ccc2nc(CN(CCN(Cc3nc4ccc(C)cc4[nH]3)Cc3nc4ccc(C)cc4[nH]3)Cc3nc4ccc(C)cc4[nH]3)[nH]c2c1 | -97.5% (active) | -96.7% (active) | -73.7% (active) | -80.9% (active) | -99.2% (active) |  | -94% (active) | -61.7% (active) |  | 
24 | CC(C)c1ccc(Cn2ccc3c4c(N)nc(NC5CC5)nc4ccc32)cc1 | -84.2% (active) | -91.5% (active) | -99% (active) | -97.2% (active) | -98.9% (active) | -98.6% (active) | -82.3% (active) | -16.3% (active) | -42.8% (active) | 
25 | CNC(=O)c1ccccc1Sc1ccc2c(/C=C/c3ccccn3)n[nH]c2c1 | 53.8% | 27.6% | 17.3% | 54.8% | 31.2% | 30.7% | -23.3% (active) |  | 13.4% | 
26 | Cc1nc([C@H]2CC[C@H]3[C@@H]4CCC5=CC(=O)CC[C@]5(C)[C@H]4CC[C@]23C)cs1 | 42.2% | 84.1% | 76.3% | 103% | 68.6% |  | 74.4% | 40.7% |  | 
27 | Nc1cccc(S(=O)(=O)c2cccc(N)c2)c1 | 105% | 112% | 95.8% | 123% | 102% | 98.4% | 108% | 102% | 10.4% | 
28 | C#CC[C@@H]1C[C@]2(C)[C@H]3CC=C4[C@H]5CC(C)(C)CC[C@]5(C(=O)NCCCCN)CC[C@@]4(C)[C@]3(C)CC[C@H]2C(C)(C)[C@H]1OC(C)=O | 81.1% | -51.2% (active) | -44.3% (active) | -27.5% (active) | -91.6% (active) | -70% (active) | 104% | 17.9% | 12.2% | 
29 | Cc1cc(C)c([O-])c(CN(C)CCN(C)Cc2cc(C)cc(C)c2[O-])c1.O=C([O-])c1cccc(C(=O)[O-])n1.[Ti+4] | 27.1% | 27.4% | -9.59% (active) | -20.6% (active) | 19.4% | 24.6% | -86.2% (active) | -2.1% (active) | -5% (active) | 
